The values below come from PubChem BioAssay (NCI).

The panel holds about 83,000 compounds, 20% with a hit somewhere; the sample as a whole holds those more often.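 Values shown are percent growth following 48 h exposure of cells in 96-well plates to a single concentration of compound; below 10 was considered active.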 Unmarked numbers belong to inactive results. Calls of active or inactive are those of the source.

What all share (assay): NCI-60 one-dose screen, 48 h (100 = growth as untreated, 0 = no growth, -100 = all killed)
One assay has as its system SK-MEL-2 melanoma. The settings on record: 10 µM unless noted.
For the next assay, the system named is EKVX NSCLC. The following applies: 10 µM unless noted.
The next assay deals with SN12C renal. The following applies: 10 µM unless noted.
In the next assay the test system is UO-31 renal. The following applies: 10 µM unless noted.
Another assay relates to ACHN renal. The following applies: 10 µM unless noted.
The next assay concerns CAKI-1 renal. The following applies: 10 µM.
In another assay the test system is A498 renal. The following applies: 10 µM unless noted.
For the next assay, the system named is CCRF-CEM leukemia. The following applies: 10 µM unless noted.
A further assay relates to MOLT-4 leukemia. The settings on record: 10 µM unless noted.
In a further assay the test system is SR leukemia. The settings on record: 10 µM unless noted.
The test system of another assay is RPMI-8226 leukemia. The settings on record: 10 µM unless noted.
For a further assay, the system named is OVCAR-8 ovarian. The settings on record: 10 µM unless noted.
The subject of a further assay is OVCAR-5 ovarian. The settings on record: 10 µM unless noted.
The next assay relates to OVCAR-4 ovarian. The following applies: 10 µM unless noted.
A further assay has as its system SK-OV-3 ovarian. The settings on record: 10 µM unless noted.
In the next assay the test system is IGROV1 ovarian. The settings on record: 10 µM unless noted.
The test system of a further assay is OVCAR-3 ovarian. The settings on record: 10 µM unless noted.
The test system of the next assay is HS 578T breast. The following applies: 10 µM unless noted.
A further assay concerns NCI/ADR-RES ovarian. The settings on record: 10 µM unless noted.

With `O=C(O)c1cccc2oc(-c3ccccc3O)nc12`, the growth in the assay with SK-MEL-2 melanoma is 71.2%; with EKVX NSCLC it was 45%; in the assay on SN12C renal, 57.5%; with UO-31 renal, 54.3%; in the assay on ACHN renal it was 57.9%; with CAKI-1 renal, 42.3%. The growth is 47.8% in the assay on A498 renal; 31.3% with CCRF-CEM leukemia; 66.4% in the assay on MOLT-4 leukemia; 47.6% in the assay on SR leukemia; 50.4% in the assay on RPMI-8226 leukemia; 31.9% in the assay with OVCAR-8 ovarian. In addition, the growth in the assay on OVCAR-5 ovarian was 74.7%; in the assay with OVCAR-4 ovarian it was 20.8%; with SK-OV-3 ovarian it was 58.4%; in the assay on IGROV1 ovarian, 60.5%; in the assay on OVCAR-3 ovarian, 15.5%; with HS 578T breast, 80.4%. The growth with NCI/ADR-RES ovarian was 19.8%.

Regarding `CCOC(=O)c1[nH]c(-c2ccc(Cl)cc2)cc1-c1cccnc1`, the growth is 39.5% in the assay on SK-MEL-2 melanoma; 24.3% in the assay on EKVX NSCLC; 43.6% with SN12C renal; 21% with UO-31 renal; 35.7% with ACHN renal; 28.3% in the assay on CAKI-1 renal. Moreover, the growth in the assay with A498 renal is -9.26% (active); with CCRF-CEM leukemia it was 9.2% (active); in the assay with MOLT-4 leukemia it was 11.7%; in the assay with SR leukemia, 12.9%; with RPMI-8226 leukemia, 4.59% (active); in the assay with OVCAR-8 ovarian it was 39.3%. Besides, the growth in the assay with OVCAR-5 ovarian was 47.3%; in the assay with OVCAR-4 ovarian, 51.1%; in the assay on SK-OV-3 ovarian, 7.46% (active); with IGROV1 ovarian, 43.9%; with OVCAR-3 ovarian it was -7.92% (active); with HS 578T breast, 16.3%. The growth in the assay on NCI/ADR-RES ovarian is 12.1%.

Turning to `CCCCOc1nc2ccc(Cl)cc2cc1/C=C/C(=O)/C=C/c1ccc(OC)cc1`, the growth was 90.5% with SK-MEL-2 melanoma; 110% in the assay with EKVX NSCLC; 92.7% in the assay on SN12C renal; 84.4% in the assay with UO-31 renal; 105% in the assay on ACHN renal; 99.1% in the assay on CAKI-1 renal. Also, the growth was 101% in the assay on A498 renal; 87.2% in the assay on CCRF-CEM leukemia; 78% in the assay with MOLT-4 leukemia; 76.2% with SR leukemia; 8.93% (active) with RPMI-8226 leukemia; 96.2% in the assay on OVCAR-8 ovarian. In addition, the growth is 122% with OVCAR-5 ovarian; 103% with OVCAR-4 ovarian; 110% in the assay with SK-OV-3 ovarian; 93.2% in the assay on IGROV1 ovarian; 98.2% in the assay with OVCAR-3 ovarian; 107% in the assay with HS 578T breast. For the same compound, the growth in the assay on NCI/ADR-RES ovarian was 107%.

`O=[N+]([O-])c1ccccc1NC1c2ccccc2Oc2ccccc21`: the growth in the assay on SK-MEL-2 melanoma was 57%; in the assay on EKVX NSCLC it was 78.2%; in the assay on SN12C renal, 92.9%; with UO-31 renal, 60.8%; in the assay with ACHN renal, 71.2%; in the assay with CAKI-1 renal, 45.6%. Moreover, the growth with A498 renal is 10.7%; with CCRF-CEM leukemia, 42.9%; with MOLT-4 leukemia it was 13.8%; with SR leukemia, 2.25% (active); in the assay on RPMI-8226 leukemia it was 69.5%; in the assay on OVCAR-8 ovarian, 72.9%. The growth was 76.8% with OVCAR-5 ovarian; 98.7% in the assay with OVCAR-4 ovarian; 76.9% in the assay with SK-OV-3 ovarian; 49.3% in the assay on IGROV1 ovarian; 3.28% (active) in the assay on OVCAR-3 ovarian; 31.4% in the assay on NCI/ADR-RES ovarian.

Take `COc1ccc(-c2nn(-c3ccc(NC(=O)c4cc(Cl)cc(Cl)c4)cc3)cc2-c2ccncc2)cc1Cl`: the growth is 49.9% in the assay on SK-MEL-2 melanoma; 74.6% in the assay on EKVX NSCLC; 85% in the assay on SN12C renal; 25% in the assay with UO-31 renal; 63.6% in the assay with ACHN renal; 7.27% (active) in the assay on CAKI-1 renal. Besides, the growth in the assay on A498 renal is 50.9%; in the assay with CCRF-CEM leukemia, 54.8%; in the assay on MOLT-4 leukemia, 18.9%; with SR leukemia, 50.7%; with RPMI-8226 leukemia, -11.6% (active); in the assay with OVCAR-8 ovarian it was 77.5%. Moreover, the growth in the assay on OVCAR-5 ovarian was 64.8%; in the assay on OVCAR-4 ovarian, 89.6%; in the assay with SK-OV-3 ovarian it was 86.3%; in the assay with IGROV1 ovarian, 85.3%; with OVCAR-3 ovarian, 64.1%; with NCI/ADR-RES ovarian, 69.7%.

Take `C[C@]12O[C@H]1[C@H](O)c1c(cc(O)c3c1C(=O)c1cccc(O)c1-3)C2=O`: the growth is 99.3% with SK-MEL-2 melanoma; 97.8% in the assay with EKVX NSCLC; 88.8% with SN12C renal; 91.1% in the assay with UO-31 renal; 99.3% with ACHN renal; 99.9% in the assay with CAKI-1 renal. For the same compound, the growth in the assay with A498 renal was 86.4%; in the assay with CCRF-CEM leukemia, 92%; with MOLT-4 leukemia, 86.6%; with SR leukemia, 93.6%; with RPMI-8226 leukemia, 93.6%; in the assay on OVCAR-8 ovarian it was 98.1%. For the same compound, the growth in the assay with OVCAR-5 ovarian was 106%; with OVCAR-4 ovarian, 92.4%; with SK-OV-3 ovarian it was 97.9%; in the assay with IGROV1 ovarian it was 102%; in the assay on OVCAR-3 ovarian, 106%; in the assay with HS 578T breast, 93.9%. The growth in the assay on NCI/ADR-RES ovarian was 107%.

For `CCN1CCN(Cc2ccc(NC(=O)Nc3cccc(-n4ccc5c(NC(=O)c6ccccc6)nccc54)c3)cc2C(F)(F)F)CC1`, the growth in the assay on SK-MEL-2 melanoma was 90.6%; in the assay on EKVX NSCLC, 89.8%; with SN12C renal it was 95.7%; in the assay on UO-31 renal it was 72.3%; in the assay on ACHN renal it was 96%; in the assay on CAKI-1 renal, 81%. Also, the growth is 90% in the assay on A498 renal; 78.7% in the assay on CCRF-CEM leukemia; 112% in the assay with MOLT-4 leukemia; 64.3% in the assay with SR leukemia; 99.1% with RPMI-8226 leukemia; 91% in the assay on OVCAR-8 ovarian. In addition, the growth in the assay on OVCAR-5 ovarian was 101%; with OVCAR-4 ovarian it was 95.8%; in the assay with SK-OV-3 ovarian it was 78.3%; with IGROV1 ovarian, 74.8%; with OVCAR-3 ovarian, 57.3%; in the assay on NCI/ADR-RES ovarian, 92.1%.

As to `O=C(Nc1ccc(-n2ccc3c(NC(=O)c4ccccc4)nccc32)cc1)c1ccc(Cl)c(C(F)(F)F)c1`, the growth in the assay with SK-MEL-2 melanoma was 53.4%; with EKVX NSCLC, 72.8%; with SN12C renal, 47.9%; in the assay with UO-31 renal, 36.6%; with ACHN renal, 37.1%; in the assay with CAKI-1 renal, 26.3%. The growth is 63.6% in the assay on A498 renal; -9.57% (active) in the assay on CCRF-CEM leukemia; 8.54% (active) in the assay on MOLT-4 leukemia; -28.7% (active) in the assay with SR leukemia; -17.3% (active) in the assay on RPMI-8226 leukemia; 23% in the assay with OVCAR-8 ovarian. Further, the growth in the assay on OVCAR-5 ovarian is 62.9%; in the assay with OVCAR-4 ovarian, 88.5%; in the assay with SK-OV-3 ovarian it was 53.9%; with IGROV1 ovarian, 36%; with OVCAR-3 ovarian, 22.9%; in the assay with NCI/ADR-RES ovarian it was 22.9%.
